About 79,000 compounds went through this panel and 15% of them were active in at least one assay; those are over-represented in the sample as a whole. Activity calls are given as the source filed them. No stated cut-off is given here; in the data, active means growth inhibition above about 70%; inactive means the rest.
Legend:
[1] = NCI Yeast Anticancer Drug Screen. Data for the rad50 strain (AID 155);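 further: 0% = growth of vehicle-only cultures of the same strain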; conditions: S. cerevisiae rad50 strain growth inhibition; at 50.0 µM; hits give high values
Procedure, shortened: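 Readout: growth inhibition relative to vehicle-treated cultures. Compound exposure was carried out in a genetically defined yeast strain deficient in DNA damage repair.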

[2] = NCI Yeast Anticancer Drug Screen. Data for the mec2-1 strain (AID 157); conditions: S. cerevisiae mec2-1 strain, at 50.0 µM, hits give high values
Procedure, shortened: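 Using mec2-1 yeast: add compound, measure growth, express inhibition versus vehicle-treated cultures.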

[3] = NCI Yeast Anticancer Drug Screen. Data for the sgs1 mgt1 strain (AID 161);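 further: 0% = growth of cultures given vehicle only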; conditions: S. cerevisiae sgs1 mgt1 strain, at 50.0 µM, hits give high values
Procedure, shortened: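 Growth of a repair-deficient yeast mutant was monitored after compound treatment and expressed as inhibition relative to vehicle-treated cultures.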

[4] = NCI Yeast Anticancer Drug Screen. Data for the cln2 rad14 strain (AID 165);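 further: 0% = growth equal to vehicle treated cultures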; conditions: S. cerevisiae cln2 rad14 strain, at 50.0 µM, hits give high values
Procedure, shortened: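 Yeast strain cln2 rad14, bearing defects in cell cycle control and DNA repair, serves as the test system; values reflect growth inhibition compared with vehicle.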

[5] = NCI Yeast Anticancer Drug Screen. Data for the bub3 strain (AID 167); conditions: S. cerevisiae bub3 mutant strain, at 50.0 µM, hits give high values
Procedure, shortened: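 Readout: yeast growth inhibition, expressed relative to vehicle-only wells. The test organism is a mutant strain from a panel with lesions in DNA repair or checkpoint genes.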

[6] = NCI Yeast Anticancer Drug Screen. Data for the mlh1 rad18 strain (AID 175); conditions: S. cerevisiae mlh1 rad18 strain growth inhibition; at 50.0 µM; hits give high values
Procedure, shortened: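 Steps: expose repair-defective yeast to compound; measure growth; express inhibition against vehicle-treated controls.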

Measured: growth inhibition

C=CCCCCCCCCC(=O)NCCN1CCOCC1
active: [1] 84.5% | [2] 93.8% | [3] 99.2% | [4] 93.8% | [5] 91.8% | [6] 98.2%

CC(=O)c1ccc(N2CCCCC2)cc1
inactive: [1] -7.8% | [2] -12.2% | [3] 4.55% | [4] -3.1% | [5] 40% | [6] -14.4%

CCCCCCCC/C=C\CCCCCCCC(=O)NCCN1CCCCC1
active: [1] 99% | [2] 99.5% | [3] 99.6% | [4] 97.8% | [5] 99% | [6] 99.2%

CC(C)CCOC(=O)COc1ccc(Cl)cc1Cl
inactive: [1] 6.95% | [2] -13.7% | [3] 3.55% | [4] 19.2% | [5] 18.8% | [6] -17%

NC(=O)CN(CC(N)=O)CC(N)=O
inactive: [1] -0.7% | [2] -11.7% | [3] 1.75% | [4] -2.85% | [5] -3.65% | [6] -7.9%

COc1cccc(CSCC(=O)O)c1
inactive: [1] -9.3% | [2] -26.5% | [3] -44.2% | [4] 7.25% | [5] -17.6% | [6] -1.6%

CC(=O)OC1CCC2(C)C3=CCC4(C)C(C(C)=O)=CCC4C3CCC2C1 (configuration not stated)
inactive: [1] -27.9% | [2] -21.9% | [3] -29.2% | [4] 12.6% | [5] -22.9% | [6] -23.1%

CSC1=N/C(=C\c2ccc(C)cc2)C(=O)N1
inactive: [1] -35.5% | [2] 0.3% | [3] 20.2% | [4] 0.85% | [5] -6.35% | [6] -10.5%

CC1CC(c2ccccc2)(c2ccccc2)CN1C (configuration not stated)
inactive: [1] -16.1% | [2] 9.4% | [3] 6.55% | [4] -45.3% | [5] 15.2% | [6] 8.5%

Cc1cc(NC(=O)COCC(=O)O)no1
inactive: [1] -7.15% | [2] -24.9% | [3] 5.65% | [4] 9.45% | [5] 0.6% | [6] -9.15%

CC(C)C(=O)OCc1ccc(Cl)cc1
inactive: [1] 29.8% | [2] 38.3% | [3] 21.8% | [4] 12.1% | [5] 26.8% | [6] 17.4%

COC(=O)C(=O)c1c(C(=O)OC)nc2nnc(N)n2c1-c1ccc(O)c(OC)c1
inactive: [1] 0.5% | [2] -11.9% | [3] -2.65% | [4] -31.8% | [5] 16.5% | [6] -9.9%

CCCNC(=O)OCC#CCOC(=O)NCCC
inactive: [1] 2.5% | [2] -4.15% | [3] 15.4% | [4] -38.5% | [5] 12.5% | [6] -6.1%

Cc1cccc(C)c1NC(=O)Nc1cccc(C#N)c1
inactive: [1] -0.3% | [2] -10.8% | [3] 7.35% | [4] 15.3% | [5] -0.55% | [6] 17.4%

O=C(O)C1C2C=CC(O2)C1C(=O)NCc1ccccn1 (configuration not stated)
inactive: [1] -3.5% | [2] -26.5% | [3] -7.3% | [4] -22.6% | [5] -37% | [6] 9.85%

CN(CN(C)N=Nc1ccc(Br)cc1)CN(C)N=Nc1ccc(Br)cc1
inactive: [1] -0.7% | [2] 19.6% | [3] 4.45% | [4] 23.2% | [5] 5.1% | [6] 15%

CCOC1NC(=O)c2ccccc21 (configuration not stated)
inactive: [1] 22.1% | [2] 6.15% | [3] 5.85% | [4] 22.2% | [5] 19.1% | [6] 12.8%

CNC(=O)OCc1c(COC(=O)NC)c(-c2ccc(S(C)(=O)=O)cc2)n(C)c1C
inactive: [1] 49% | [2] -3.3% | [3] -16.2% | [4] 5.25% | [5] -10.1% | [6] -42%

CC(C)=CCNc1ccccc1
inactive: [1] -11.3% | [2] -24.1% | [3] 1.7% | [4] 17.4% | [5] 1.05% | [6] -7.3%

CC(=O)OCCS(=O)(=O)c1c(Cl)c(Cl)c(Cl)c(Cl)c1Cl
active: [1] 95.7% | [2] 97.4% | [3] 98.9% | [4] 93.8% | [5] 95.7% | [6] 97.8%

CN1C(=O)NC(C)(C)C1=O
inactive: [1] -1.5% | [2] 3.3% | [3] -1.75% | [4] -13.7% | [5] -8.45% | [6] -4.95%

COc1ccc(OC)c(N=Nc2c(C)nc(N)nc2C)c1
inactive: [1] 11.3% | [2] 4.4% | [3] 7.85% | [4] -32.6% | [5] 19.6% | [6] 10.2%

O=C(O)c1ccncc1C(=O)O
inactive: [1] -4.3% | [2] -9.3% | [3] -17.1% | [4] 0.25% | [5] -5.8% | [6] 3%

COC(=O)n1c(CBr)c(Br)c2ccccc21
inactive: [1] 26.3% | [2] -2.15% | [3] -3.65% | [4] -3.8% | [5] 4.9% | [6] 1.5%

CC(=O)OCC1OC(n2cnc3c(Cl)nc(Cl)nc32)CC1OC(C)=O (configuration not stated)
inactive: [1] 37.3% | [2] 20.9% | [3] 24.4% | [4] 30.4% | [5] 5.2% | [6] 34.9%

Cn1ccc2c([N+](=O)[O-])cccc2c1=O
inactive: [1] 4.1% | [2] 2% | [3] 2.55% | [4] -45.9% | [5] -25.4% | [6] 4.35%

COc1ccc2nc(NC(=O)C(=O)C(C)C(=O)c3ccc(Cl)cc3)sc2c1 (configuration not stated)
inactive: [1] -10.1% | [2] 4.85% | [3] -8.65% | [4] -5.9% | [5] -2.55% | [6] -0.25%

COC(=O)c1cn[nH]c1CC(N)=O
inactive: [1] 35.9% | [2] 11.5% | [3] 25.1% | [4] -17.1% | [5] 12.3% | [6] 19.9%

CN1C(c2ccccc2)NC(=O)C12CCN(CCCC(=O)c1ccccc1)CC2 (configuration not stated)
inactive: [1] 63.5% | [2] 39.7% | [3] 53.2% | [4] 19.5% | [5] 17.9% | [6] 45.2%

CCCCC1(CN(C)C)C(=O)N(C)C(=O)N(C2CCCCC2)C1=O (configuration not stated)
inactive: [1] 9.15% | [2] 10.2% | [3] 1.4% | [4] 21.9% | [5] -4.2% | [6] 9.6%

N#Cc1c(N)[nH]c(=S)c(C#N)c1-c1ccccc1
inactive: [1] 45.9% | [2] 35.5% | [3] 47.4% | [4] 33.5% | [5] 31.4% | [6] 35.1%

O=C=Nc1ccc(Cc2ccc(N=C=O)cc2)cc1
inactive: [1] -13.7% | [2] 6.7% | [3] -7.45% | [4] -15.2% | [5] -23.9% | [6] -36.5%

COc1cc(/C=N/NC2=NCCCN2)ccc1O
inactive: [1] 28.7% | [2] 13.2% | [3] 7.75% | [4] -16.2% | [5] 0.7% | [6] 17.4%

CCCN(CCC)CC(O)CN(CCC)CCC
inactive: [1] -0.4% | [2] -24.1% | [3] -21.6% | [4] -36% | [5] 5.55% | [6] -0.3%

Nc1cc(Cl)cc2c1nc(NCCO)c1ccccc12
active: [4] 97.9%
inactive: [1] 54.7% | [2] 60.3% | [3] 49.1% | [5] 51.6% | [6] 56.5%

OCCSCc1ccccc1
inactive: [1] 29.6% | [2] 0.3% | [3] -6.1% | [4] 7.2% | [5] -13.7% | [6] -1.3%

O=S(=O)(O)CCCCBr
inactive: [1] 3.6% | [2] -31.4% | [3] 16.8% | [4] -5% | [5] -3% | [6] 13.5%

Cc1ccc(-c2n[nH]c(=O)n2N)cc1
inactive: [1] 3.5% | [2] -23% | [3] 0.85% | [4] 5.45% | [5] 0.45% | [6] 7.25%

O=c1c(-c2ccc(O)cc2)coc2cc(O)cc(O)c12
inactive: [1] 8.85% | [2] -6.15% | [3] 18.1% | [4] 3.65% | [5] 11.4% | [6] 5%

N=C(N)SCCC(=O)O
inactive: [1] -29.4% | [2] -21.1% | [3] -39.7% | [4] -69.6% | [5] 17.4% | [6] -56.6%

CC(=O)CCCCc1ccccc1
inactive: [1] -1.45% | [2] -8.45% | [3] -9.3% | [4] -71.6% | [5] -9.2% | [6] -1%

COC(=O)C1(CCC(C)=O)CCC(C)C1=O (configuration not stated)
inactive: [1] 2.55% | [2] -4.5% | [3] 1.2% | [4] 0.2% | [5] -19.6% | [6] -9.8%
